In PubChem BioAssay:
Inconclusive results are not listed. Calls of active or inactive are those of the source.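 How the source made its calls, unless noted: active means inhibition above the screen-wide mean plus 3 SD, about 51%; inactive means the rest.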

How the values were obtained:
[1] = yeast TOR pathway RPL19A-GFP modulators, primary screen, cell-based, S. cerevisiae, multiplex flow cytometry (AID 1862; in the data active means percent of DMSO control GFP below about 86%;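 further: lower values mimic rapamycin by blocking the RPL19A rise seen in DMSO cells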); settings: S. cerevisiae RPL19A-GFP strain, flow cytometry fluorescence, 3 h; at 10 µM; stronger effect = lower value
[2] = modulators of MEP2-GFP levels in yeast, primary screen, S. cerevisiae, multiplex flow cytometry (AID 1867;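 active means GFP response, as percent of the DMSO control, above the screen-wide mean plus 3 SD, about 139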;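 further: median GFP channel fluorescence of barcode-gated MEP2-GFP cells measured by flow cytometry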); settings: S. cerevisiae MEP2-GFP strain, 3 h, at 10 µM, stronger effect = higher value, 100% means same as DMSO wells
[3] = modulators of CIT2-GFP expression in yeast, primary screen, S. cerevisiae, GFP fusion, multiplex flow cytometry (AID 1870;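 active means percent response above a set limit, the screen-wide mean plus 3 SD, cut at about 130% in these data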;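 further: barcoded CIT2-GFP strain pooled with four other GFP strains with rapamycin as positive control; median GFP fluorescence per well over plate mean of DMSO wells so 100% = DMSO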); settings: 3 h, at 10 µM, stronger effect = higher value
[4] = modulators of LAP4-GFP expression in yeast, primary screen, S. cerevisiae, multiplex flow cytometry (AID 1873;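 active means GFP signal, as percent of the solvent control, above the screen mean plus 3 SD, about 149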); settings: 3 h, at 10 µM, stronger effect = higher value
[5] = modulators of AGP1-GFP expression in yeast TOR pathway, primary screen, cell-based, multiplex flow cytometry, S. cerevisiae (AID 1887;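 active means GFP signal above the screen-wide mean plus 3 SD, that is over about 124.5% of the solvent control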;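 further: AGP1-GFP fusion strain of S. cerevisiae within a five-strain barcoded multiplex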); settings: 3 h, at 10 µM, stronger effect = higher value
[6] = inhibitors of CD8+ T cell-vesicle binding, pilot screen, LFA-1/ICAM-1 modulator project, MLPCN validation set, flow cytometry (AID 2523;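 active means response below a set limit, under 55% cells CD8-positive and vesicle-bound, and CD8 cells' 90th-percentile brightness under 279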;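 on vesicle binding response: mean PE anti-B7-1 fluorescence of CD8+ cells relative to row control; 100% = QL9-loaded vesicles with DMSO vehicle in the same plate row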); settings: 2C mouse CD8+ T cells, at 7 µM, stronger effect = lower value; double positive events: measured here: CD8+/vesicle+ event percentage
[7] = target: Integrin beta-1 (Homo sapiens) + Integrin alpha-4 (Homo sapiens) (UniProt P13612+P05556); assay: inhibition of HUTS-21 binding to VLA-4, pilot screen, VLA-4 allosteric modulator project, U937 cells, HUTS-21 mAb, flow cytometry, validation set (AID 2674;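 active means inhibition above 50%, about 3 SD of the validation set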;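 further: antibody binding induced by the VLA-4 ligand LDV present at three times its Kd; 0% = LDV ligand with antibody and no compound and 100% = antibody without LDV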); settings: HUTS-21 LIBS mAb binding, at 6.7 µM, stronger effect = higher value, binding induced by LDV ligand
[8] = superoxide lowering in aged yeast cells, pilot screen, validation compound set (AID 2706;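 active means superoxide response below 65% of plate, a cut near 3 SD across the whole screen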;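 further: yeast exposed to compound for one week at 30 degrees C before staining; 100% = mean of all compound wells on the same plate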); settings: S. cerevisiae aging, superoxide DHE fluorescence; at 10 µM, stronger effect = lower value
[9] = target: Beta-adrenergic receptor kinase 1 (Homo sapiens) (UniProt P25098); assay: GRK2 binders displacing RNA aptamer, biochemical, validation, human GRK2, bead flow cytometry (AID 488806;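 active means aptamer binding inhibition above 30%, about 3 SD of noise from non-fluorescent compounds; inactive means inhibition at or below 30%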); settings: bead-bound GRK2, FAM-aptamer displacement, at 10 µM, stronger effect = higher value
[10] = target: Beta-2 adrenergic receptor (Homo sapiens) (UniProt P07550); assay: beta2AR agonists driving receptor internalization, pilot screen, cell-based, FAP fluorogen, flow cytometry, validation set (AID 504459;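 active means percent response above 42, roughly 3 SD of non-fluorescent test compounds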;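 further: agonist-driven loss of surface beta2AR via internalization measured by FAP dye flow cytometry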); settings: Am2.2-beta2AR cells, FAP surface receptor flow cytometry; at 10 µM; stronger effect = higher value
[11] = yeast V-ATPase proton transport modulators, S. cerevisiae, pHLuorin, HTS validation (AID 504600; in the data active means response above about 15%;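 further: plate controls were DMSO for no effect and reference compound for full effect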); settings: S. cerevisiae pHLuorin cytosolic pH, at 10 µM, stronger effect = higher value
[12] = system: anti-desmoglein-3 scFv antibody binding to human DSG3; assay: inhibitors of anti-DSG3 scFv binding to DSG3, pilot screen, biochemical, validation compound set, bead-based, flow cytometry (AID 588368;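 active means binding below the plate cutoff, the plate median minus 3 SD, with a reading above zero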;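 further: signal is the median channel fluorescence of bead-bound GFP antibody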); settings: Protein G beads, DSG3-Fc, scFv-GFP binding, at 10 µM, stronger effect = lower value
[13] = inhibitors of fungal efflux pumps CDR1, CDR2, MDR1, pilot screen, validation compound set, multiplex, phenotypic (AID 588506;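 active means efflux inhibition above 0.42, the validation set average plus 4 SD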;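 further: Nile Red retained in cells so higher fluorescence means more efflux inhibition; 0 = negative control wells and 1 = enniatin B 25 µM full block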); settings: S. cerevisiae pump-expressing triplex, Nile Red efflux flow cytometry; at 10 µM; stronger effect = higher value; the pumps come from Candida albicans
[14] = target: ATP-binding cassette sub-family B member 6 (Homo sapiens) (UniProt Q9NP58); assay: ABCB6 transporter inhibitors, pilot screen, K562-ABCB6 cells, flow cytometry, validation set (AID 588550); settings: K562-ABCB6 porphyrin accumulation, 1 h, at 10 µM, stronger effect = higher value;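 further: 0% = DMSO wells and 100% = benzethonium chloride 70 µM positive control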
[15] = promoters of myeloid differentiation in arrested cells, primary screen, cell-based, GFP/MAC1 double positive, flow cytometry, validation set (AID 588685;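 active means differentiation response of at least 50%, scaled between solvent and reference control, from cells with both markers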;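 further: compound exposure lasts four days before antibody staining and flow analysis; 0% = DMSO wells and 100% = 5 µM fulvestrant positive control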); settings: ER-HoxA9 marrow cells, stronger effect = higher value, normalized: vehicle 0, fulvestrant 100
[16] = target: AP-2 complex subunit beta (Homo sapiens) (UniProt P63010); assay: inhibitors of arrestin peptide binding to AP2, pilot screen, biochemical, validation set, GST-AP2 beads, flow cytometry (AID 504541;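 active means inhibition above 54%, about 3 SD of non-fluorescent compounds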;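 further: AP2 carries R879A mutation and is captured from E. coli lysate; bead-bound FITC arrestin peptide fluorescence measuring arrestin peptide binding to AP2; 0% = DMSO wells and 100% = excess unlabeled arrestin peptide control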); settings: FITC arrestin peptide, at 10 µM, stronger effect = higher value, AP2 beta2 appendage fragment, R879A mutant
Chain of AP-2 complex subunit beta (Homo sapiens) (P63010 whole entry, looked up, the tested form may be a part, one chain of several): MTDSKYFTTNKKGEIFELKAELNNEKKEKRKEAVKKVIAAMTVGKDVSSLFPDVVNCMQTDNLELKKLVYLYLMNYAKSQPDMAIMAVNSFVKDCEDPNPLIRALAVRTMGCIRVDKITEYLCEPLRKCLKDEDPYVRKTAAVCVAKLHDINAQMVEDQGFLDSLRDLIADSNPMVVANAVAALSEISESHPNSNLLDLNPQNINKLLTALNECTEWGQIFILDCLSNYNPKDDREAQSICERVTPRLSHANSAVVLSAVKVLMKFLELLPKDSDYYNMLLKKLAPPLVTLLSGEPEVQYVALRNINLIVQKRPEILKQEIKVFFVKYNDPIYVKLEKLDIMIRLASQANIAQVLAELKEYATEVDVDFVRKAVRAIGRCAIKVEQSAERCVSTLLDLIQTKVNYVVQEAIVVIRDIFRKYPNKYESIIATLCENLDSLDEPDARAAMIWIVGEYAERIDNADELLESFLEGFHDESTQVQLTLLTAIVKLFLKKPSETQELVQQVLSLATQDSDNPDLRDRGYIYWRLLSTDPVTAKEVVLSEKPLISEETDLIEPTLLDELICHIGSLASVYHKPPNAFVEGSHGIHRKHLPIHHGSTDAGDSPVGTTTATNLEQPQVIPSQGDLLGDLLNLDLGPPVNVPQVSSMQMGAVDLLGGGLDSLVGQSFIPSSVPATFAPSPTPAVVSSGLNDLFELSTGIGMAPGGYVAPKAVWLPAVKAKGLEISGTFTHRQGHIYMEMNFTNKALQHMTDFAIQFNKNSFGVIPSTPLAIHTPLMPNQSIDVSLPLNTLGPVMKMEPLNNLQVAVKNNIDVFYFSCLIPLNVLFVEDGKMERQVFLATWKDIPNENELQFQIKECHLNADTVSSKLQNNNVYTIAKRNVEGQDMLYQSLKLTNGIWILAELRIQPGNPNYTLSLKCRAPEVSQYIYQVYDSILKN

Chain of Integrin beta-1 (Homo sapiens) + Integrin alpha-4 (Homo sapiens) (P05556 whole entry, looked up): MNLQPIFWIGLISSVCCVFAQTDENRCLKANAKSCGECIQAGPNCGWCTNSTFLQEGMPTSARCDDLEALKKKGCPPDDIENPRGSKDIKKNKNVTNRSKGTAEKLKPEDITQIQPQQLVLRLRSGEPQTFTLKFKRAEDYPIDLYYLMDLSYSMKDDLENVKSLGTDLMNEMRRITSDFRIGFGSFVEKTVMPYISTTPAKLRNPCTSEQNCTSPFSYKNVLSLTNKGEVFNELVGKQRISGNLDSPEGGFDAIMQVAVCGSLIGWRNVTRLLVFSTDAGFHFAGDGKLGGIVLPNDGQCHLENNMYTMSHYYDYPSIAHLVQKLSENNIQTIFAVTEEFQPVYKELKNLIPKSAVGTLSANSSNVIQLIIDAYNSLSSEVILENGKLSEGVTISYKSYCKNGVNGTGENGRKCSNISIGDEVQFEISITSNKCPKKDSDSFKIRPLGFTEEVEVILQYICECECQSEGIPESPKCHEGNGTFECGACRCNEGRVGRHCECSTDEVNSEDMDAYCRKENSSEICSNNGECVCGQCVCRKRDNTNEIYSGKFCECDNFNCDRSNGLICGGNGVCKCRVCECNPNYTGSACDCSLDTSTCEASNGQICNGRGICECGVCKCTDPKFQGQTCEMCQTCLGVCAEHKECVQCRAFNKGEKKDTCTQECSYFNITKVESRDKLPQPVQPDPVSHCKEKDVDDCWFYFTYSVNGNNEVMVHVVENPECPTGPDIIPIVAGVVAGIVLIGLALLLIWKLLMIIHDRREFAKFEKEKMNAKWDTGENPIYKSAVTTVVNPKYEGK
Chain of Integrin beta-1 (Homo sapiens) + Integrin alpha-4 (Homo sapiens) (P13612 whole entry, looked up): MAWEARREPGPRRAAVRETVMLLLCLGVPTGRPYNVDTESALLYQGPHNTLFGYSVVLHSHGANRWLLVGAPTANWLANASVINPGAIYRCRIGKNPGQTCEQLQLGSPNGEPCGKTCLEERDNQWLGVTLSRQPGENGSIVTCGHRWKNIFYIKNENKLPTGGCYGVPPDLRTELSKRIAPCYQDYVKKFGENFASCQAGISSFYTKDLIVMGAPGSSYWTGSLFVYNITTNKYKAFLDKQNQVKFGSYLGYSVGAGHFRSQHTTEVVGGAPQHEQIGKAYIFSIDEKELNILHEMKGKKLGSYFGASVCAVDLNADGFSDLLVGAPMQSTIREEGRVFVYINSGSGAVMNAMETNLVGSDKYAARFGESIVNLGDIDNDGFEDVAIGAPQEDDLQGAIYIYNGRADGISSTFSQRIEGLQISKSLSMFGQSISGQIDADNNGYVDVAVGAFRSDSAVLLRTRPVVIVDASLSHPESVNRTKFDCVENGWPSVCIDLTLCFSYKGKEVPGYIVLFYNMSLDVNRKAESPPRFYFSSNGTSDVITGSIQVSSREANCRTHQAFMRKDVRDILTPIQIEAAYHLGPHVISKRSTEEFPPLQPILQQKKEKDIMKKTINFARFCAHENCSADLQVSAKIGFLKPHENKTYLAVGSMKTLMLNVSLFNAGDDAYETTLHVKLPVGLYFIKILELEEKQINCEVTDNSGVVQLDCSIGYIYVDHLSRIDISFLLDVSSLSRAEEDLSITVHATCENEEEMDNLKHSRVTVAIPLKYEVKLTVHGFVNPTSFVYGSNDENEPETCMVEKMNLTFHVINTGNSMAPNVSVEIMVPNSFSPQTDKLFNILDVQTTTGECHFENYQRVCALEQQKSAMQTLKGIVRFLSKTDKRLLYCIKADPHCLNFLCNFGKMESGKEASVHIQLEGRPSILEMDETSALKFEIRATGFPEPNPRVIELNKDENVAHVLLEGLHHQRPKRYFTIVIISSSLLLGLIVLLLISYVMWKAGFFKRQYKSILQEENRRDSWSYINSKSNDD
Chain of Beta-adrenergic receptor kinase 1 (Homo sapiens) (P25098 whole entry, looked up): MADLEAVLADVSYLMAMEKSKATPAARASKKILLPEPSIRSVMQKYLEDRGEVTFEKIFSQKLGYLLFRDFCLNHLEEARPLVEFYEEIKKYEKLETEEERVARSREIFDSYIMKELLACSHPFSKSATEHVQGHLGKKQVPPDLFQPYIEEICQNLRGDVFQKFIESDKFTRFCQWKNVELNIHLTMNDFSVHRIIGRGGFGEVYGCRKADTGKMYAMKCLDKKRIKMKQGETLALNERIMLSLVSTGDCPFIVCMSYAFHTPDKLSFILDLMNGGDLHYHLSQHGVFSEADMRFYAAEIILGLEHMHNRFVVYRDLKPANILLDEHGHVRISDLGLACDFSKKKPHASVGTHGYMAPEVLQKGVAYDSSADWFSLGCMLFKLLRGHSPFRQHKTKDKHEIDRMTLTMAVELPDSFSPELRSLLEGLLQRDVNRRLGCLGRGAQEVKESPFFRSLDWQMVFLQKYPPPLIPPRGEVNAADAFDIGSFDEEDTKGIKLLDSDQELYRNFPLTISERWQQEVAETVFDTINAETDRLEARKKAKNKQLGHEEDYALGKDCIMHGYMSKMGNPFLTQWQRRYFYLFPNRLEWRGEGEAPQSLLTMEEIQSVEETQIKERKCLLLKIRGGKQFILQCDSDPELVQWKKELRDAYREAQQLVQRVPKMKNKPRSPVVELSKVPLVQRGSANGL
Chain of Beta-2 adrenergic receptor (Homo sapiens) (P07550 whole entry, looked up): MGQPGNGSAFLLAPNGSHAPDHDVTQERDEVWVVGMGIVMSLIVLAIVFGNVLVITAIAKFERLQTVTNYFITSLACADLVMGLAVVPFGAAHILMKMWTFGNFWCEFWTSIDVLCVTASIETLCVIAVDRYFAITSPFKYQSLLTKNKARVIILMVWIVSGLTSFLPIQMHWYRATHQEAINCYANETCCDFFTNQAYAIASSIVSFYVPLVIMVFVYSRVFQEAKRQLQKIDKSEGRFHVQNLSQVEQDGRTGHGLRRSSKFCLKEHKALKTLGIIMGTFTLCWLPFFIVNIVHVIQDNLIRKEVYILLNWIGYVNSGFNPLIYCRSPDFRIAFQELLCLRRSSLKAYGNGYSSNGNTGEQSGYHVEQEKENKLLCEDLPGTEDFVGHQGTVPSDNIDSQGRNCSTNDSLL
Chain of ATP-binding cassette sub-family B member 6 (Homo sapiens) (Q9NP58 whole entry, looked up): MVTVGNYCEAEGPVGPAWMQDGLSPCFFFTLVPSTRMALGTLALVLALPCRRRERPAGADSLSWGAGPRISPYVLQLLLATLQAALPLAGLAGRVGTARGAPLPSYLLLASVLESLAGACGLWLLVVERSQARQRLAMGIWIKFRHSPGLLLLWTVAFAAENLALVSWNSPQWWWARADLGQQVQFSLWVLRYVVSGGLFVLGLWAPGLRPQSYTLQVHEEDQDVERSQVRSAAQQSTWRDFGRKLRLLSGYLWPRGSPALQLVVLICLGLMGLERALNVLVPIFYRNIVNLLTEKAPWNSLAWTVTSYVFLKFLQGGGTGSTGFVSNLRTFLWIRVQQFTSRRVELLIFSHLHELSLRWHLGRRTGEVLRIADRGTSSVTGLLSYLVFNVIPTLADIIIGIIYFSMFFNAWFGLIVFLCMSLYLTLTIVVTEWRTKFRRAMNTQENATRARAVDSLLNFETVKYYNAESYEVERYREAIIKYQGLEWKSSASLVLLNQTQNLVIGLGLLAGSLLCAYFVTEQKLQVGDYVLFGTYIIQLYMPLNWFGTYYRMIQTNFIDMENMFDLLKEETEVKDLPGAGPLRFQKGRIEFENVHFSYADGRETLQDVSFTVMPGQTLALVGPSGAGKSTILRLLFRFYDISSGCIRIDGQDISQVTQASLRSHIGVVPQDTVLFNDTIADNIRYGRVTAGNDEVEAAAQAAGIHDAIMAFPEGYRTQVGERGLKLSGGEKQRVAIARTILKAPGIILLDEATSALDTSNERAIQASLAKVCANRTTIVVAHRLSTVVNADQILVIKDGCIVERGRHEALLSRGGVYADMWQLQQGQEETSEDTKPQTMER

## COc1ccc2c(c1)[nH]c1c(=O)n(Cc3ccccn3)cnc12
[1]
  percent of DMSO control GFP: 97.7% (inactive)
[2]
  GFP response vs DMSO: 97.7% (inactive)
[3]
  percent response of DMSO control: 101% (inactive)
[4]
  GFP response vs DMSO: 106% (inactive)
[5]
  GFP response, % of DMSO: 96.1% (inactive)
[6]
  double positive events: 64%
  vesicle binding response: 1600% (inactive)
[7]
  inhibition: -1.74% (inactive)
[8]
  superoxide response (% of plate): 109% (inactive)
[9]
  aptamer binding inhibition: -4% (inactive)
[10]
  response: 2.42% (inactive)
[11]
  response: -2.14% (inactive)
[12]
  binding (% of control): 98% (inactive)
[13]
  efflux inhibition (fraction of control): -0.5 (inactive)
[14]
  inhibition: 3% (inactive)
[15]
  differentiation response: 10.3% (inactive)

## CCN(CC)C1=C(Cl)C(=O)C(Cl)C12OCCO2 (centres undefined)
[1]
  percent of DMSO control GFP: 100% (inactive)
[2]
  GFP response vs DMSO: 104% (inactive)
[3]
  percent response of DMSO control: 88.1% (inactive)
[4]
  GFP response vs DMSO: 100% (inactive)
[5]
  GFP response, % of DMSO: 89.2% (inactive)
[6]
  double positive events: 61.5%
  vesicle binding response: 160% (inactive)
[7]
  inhibition: 6.29% (inactive)
[8]
  superoxide response (% of plate): 94.6% (inactive)
[9]
  aptamer binding inhibition: -5% (inactive)
[16]
  inhibition: 49.7% (inactive)
[11]
  response: 1.58% (inactive)
[12]
  binding (% of control): 95.6% (inactive)
[13]
  efflux inhibition (fraction of control): 0.9 (active)
[14]
  inhibition: 10% (inactive)
[15]
  differentiation response: 6.26% (inactive)

## CN1C(=O)C(O)(CC(=O)c2ccccc2O)c2cc(Br)ccc21 (centres undefined)
[1]
  percent of DMSO control GFP: 100% (inactive)
[2]
  GFP response vs DMSO: 107% (inactive)
[3]
  percent response of DMSO control: 109% (inactive)
[4]
  GFP response vs DMSO: 115% (inactive)
[5]
  GFP response, % of DMSO: 106% (inactive)
[6]
  double positive events: 57.7%
  vesicle binding response: 199% (inactive)
[7]
  inhibition: 16.6% (inactive)
[8]
  superoxide response (% of plate): 101% (inactive)
[9]
  aptamer binding inhibition: 0% (inactive)
[16]
  inhibition: 4.33% (inactive)
[11]
  response: 0.66% (inactive)
[12]
  binding (% of control): 99% (inactive)
[13]
  efflux inhibition (fraction of control): -0.09 (inactive)
[14]
  inhibition: 9% (inactive)
[15]
  differentiation response: 7.87% (inactive)

## CC[n+]1c(C)sc2cc(C)ccc21
[1]
  percent of DMSO control GFP: 96.4% (inactive)
[2]
  GFP response vs DMSO: 103% (inactive)
[3]
  percent response of DMSO control: 87.1% (inactive)
[4]
  GFP response vs DMSO: 116% (inactive)
[5]
  GFP response, % of DMSO: 95.4% (inactive)
[6]
  double positive events: 50%
  vesicle binding response: 138% (inactive)
[7]
  inhibition: -11.4% (inactive)
[8]
  superoxide response (% of plate): 106% (inactive)
[9]
  aptamer binding inhibition: 6% (inactive)
[16]
  inhibition: -14% (inactive)
[11]
  response: -1.58% (inactive)
[12]
  binding (% of control): 102% (inactive)
[13]
  efflux inhibition (fraction of control): 0.44 (active)
[14]
  inhibition: 15% (inactive)
[15]
  differentiation response: -13.1% (inactive)

## Nc1nnc(-c2cccc(Cl)c2Cl)c(N)n1
[1]
  percent of DMSO control GFP: 101% (inactive)
[2]
  GFP response vs DMSO: 108% (inactive)
[3]
  percent response of DMSO control: 103% (inactive)
[4]
  GFP response vs DMSO: 100% (inactive)
[5]
  GFP response, % of DMSO: 103% (inactive)
[6]
  double positive events: 49.8%
  vesicle binding response: 120% (inactive)
[7]
  inhibition: 9.63% (inactive)
[8]
  superoxide response (% of plate): 110% (inactive)
[9]
  aptamer binding inhibition: 2% (inactive)
[10]
  response: 6.9% (inactive)
[16]
  inhibition: -13.2% (inactive)
[11]
  response: -3.91% (inactive)
[12]
  binding (% of control): 94.9% (inactive)
[14]
  inhibition: 4% (inactive)
[15]
  differentiation response: -8.96% (inactive)

## CC(C)c1ccccc1OCCNC(=S)NC(=O)c1cccnc1
[1]
  percent of DMSO control GFP: 98.2% (inactive)
[2]
  GFP response vs DMSO: 97.4% (inactive)
[3]
  percent response of DMSO control: 92% (inactive)
[4]
  GFP response vs DMSO: 96.5% (inactive)
[5]
  GFP response, % of DMSO: 96.3% (inactive)
[6]
  double positive events: 62.4%
  vesicle binding response: 185% (inactive)
[7]
  inhibition: 22.8% (inactive)
[8]
  superoxide response (% of plate): 105% (inactive)
[9]
  aptamer binding inhibition: -3% (inactive)
[10]
  response: 4.29% (inactive)
[11]
  response: -2.54% (inactive)
[12]
  binding (% of control): 99.7% (inactive)
[13]
  efflux inhibition (fraction of control): 1.3 (active)
[14]
  inhibition: 3% (inactive)
[15]
  differentiation response: 100% (active)

## Nc1ccc(S(=O)(=O)c2ccc(N)cc2)cc1
[1]
  percent of DMSO control GFP: 100% (inactive)
[2]
  GFP response vs DMSO: 102% (inactive)
[3]
  percent response of DMSO control: 93% (inactive)
[4]
  GFP response vs DMSO: 103% (inactive)
[5]
  GFP response, % of DMSO: 99.3% (inactive)
[6]
  double positive events: 63.7%
  vesicle binding response: 142% (inactive)
[7]
  inhibition: 8.15% (inactive)
[8]
  superoxide response (% of plate): 97.8% (inactive)
[9]
  aptamer binding inhibition: 0% (inactive)
[16]
  inhibition: 2.16% (inactive)
[11]
  response: -1.03% (inactive)
[12]
  binding (% of control): 100% (inactive)
[13]
  efflux inhibition (fraction of control): 0.14 (inactive)
[14]
  inhibition: 5% (inactive)
[15]
  differentiation response: -5.05% (inactive)

## Cn1cc(CN2CCCC(CO)(Cc3cccc(Cl)c3)C2)cn1 (centres undefined)
[1]
  percent of DMSO control GFP: 98% (inactive)
[2]
  GFP response vs DMSO: 102% (inactive)
[3]
  percent response of DMSO control: 98.2% (inactive)
[4]
  GFP response vs DMSO: 97.2% (inactive)
[5]
  GFP response, % of DMSO: 99.5% (inactive)
[6]
  double positive events: 59.5%
  vesicle binding response: 57.6% (inactive)
[7]
  inhibition: 9.71% (inactive)
[8]
  superoxide response (% of plate): 92.7% (inactive)
[9]
  aptamer binding inhibition: 0% (inactive)
[10]
  response: 30.5% (inactive)
[11]
  response: -0.03% (inactive)
[12]
  binding (% of control): 102% (inactive)
[13]
  efflux inhibition (fraction of control): -0.66 (inactive)
[14]
  inhibition: 2% (inactive)
[15]
  differentiation response: -1.88% (inactive)

## O=c1ccn([C@@H]2O[C@H](CO)[C@@H](O)[C@H]2O)c(=O)[nH]1
[1]
  percent of DMSO control GFP: 102% (inactive)
[2]
  GFP response vs DMSO: 102% (inactive)
[3]
  percent response of DMSO control: 93.8% (inactive)
[4]
  GFP response vs DMSO: 98.3% (inactive)
[5]
  GFP response, % of DMSO: 109% (inactive)
[6]
  double positive events: 63.9%
  vesicle binding response: 124% (inactive)
[7]
  inhibition: 11.7% (inactive)
[8]
  superoxide response (% of plate): 99.8% (inactive)
[9]
  aptamer binding inhibition: 3% (inactive)
[10]
  response: -22.4% (inactive)
[16]
  inhibition: 10.2% (inactive)
[11]
  response: 1.83% (inactive)
[12]
  binding (% of control): 102% (inactive)
[14]
  inhibition: 1% (inactive)
[15]
  differentiation response: 24.6% (inactive)
